According to PubChem BioAssay (Tox21):
Results filed as inconclusive are left out. Activity calls are given as the source filed them. Calls come from the whole dose curve; as a rule, active = well fitted curve in the direction sought with a large enough effect in the repeat runs; inconclusive = weak or mixed curves; inactive = no such curve, though single readings can be large; an effect the other way counts as inactive or inconclusive.

Assays:
[1] = A CellTox Green Cytotoxicity Assay to monitor cytotoxicity in HepG2 cells - 32 hour (AID 1224883); note: nearly all actives have a fitted effect of over 50% in size; note: potency is the fitted concentration of half-maximal effect
Outline: (§1)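 HepG2, 600 cells/well premixed w/ CellTox Green; 5 h settle, 37 C/5% CO2; pintool cpd add (DMSO); 37 C, 40 h; fluorescence read at 0, 8, 16, 24, 32, 40 h.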

[2] = qHTS RealTime-Glo MT Cell Viability Assay in HepG2 cells - 16 hour (AID 1224885); note: nearly all actives have a fitted effect of over 50% in size; note: potency is the fitted concentration of half-maximal effect
Outline: (§2)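 Tox21 10K library screened in qHTS format on HepG2 cells carrying RealTime-Glo reagents. Compounds were added after a 5 h preincubation, and the luminescent signal from continuous culture was measured repeatedly during 40 h treatment.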

[3] = qHTS RealTime-Glo MT Cell Viability Assay in HEK293 cells - 24 hour (AID 1224886); note: nearly all actives have a fitted effect of over 50% in size; note: potency is the fitted concentration of half-maximal effect; for activity change, negative = cytotoxicity: top concentration of the series differs between compounds
Outline: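 Luminescence generated by NanoLuc from substrate produced by living HEK293 cells served as the viability signal. Each value reflects the reading at its stated time point during continuous 40 h compound exposure at 37 C.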

[4] = qHTS assay to identify small molecule antagonists of the estrogen receptor alpha (ER-alpha) signaling pathway using the BG1 cell line in the presence of 0.1 nM 17-beta-estradiol - cell viability counter screen (AID 1259241); note: nearly all actives have a fitted effect of over 40% in size; note: potency is the fitted concentration of half-maximal effect
Outline: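 Cytotoxicity counter-screen: live-cell protease activity measured by fluorescence (30 min reagent step) in the same wells. Cells were VM7Luc4E2 with endogenous ER-alpha and ERE-driven luciferase, treated 22 hr at 37C alongside 0.1 nM 17beta-estradiol final.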

[5] = A CellTox Green Cytotoxicity Assay to monitor cytotoxicity in HEK293 cells - 8 hour (AID 1224884); note: nearly all actives have a fitted effect of over 35% in size; note: potency is the fitted concentration of half-maximal effect
Outline: (§3)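 Read-out: fluorescence of a cell-impermeant cyanine dye staining DNA of dead cells, proportional to cytotoxicity. HEK293, 600 cells/well with reagent, compound (23 nL DMSO) added after 5 h; reads at 0, 8, 16, 24, 32, 40 h.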

[6] = qHTS RealTime-Glo MT Cell Viability Assay in HEK293 cells - 8 hour (AID 1224887); note: nearly all actives have a fitted effect of over 50% in size; note: potency is the fitted concentration of half-maximal effect; for activity change, negative = cytotoxicity: top concentration of the series differs between compounds
Outline: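 Luminescence readout at each listed time point; HEK293, 600 cells/well, RealTime-Glo MT reagent added with cells; compounds pinned (23 nL in DMSO) after 5 h at 37 C; continuous culture at 37 C.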

[7] = A CellTox Green Cytotoxicity Assay to monitor cytotoxicity in HEK293 cells - 16 hour (AID 1224888); note: nearly all actives have a fitted effect of over 35% in size; note: potency is the fitted concentration of half-maximal effect
Outline: as §3

[8] = qHTS RealTime-Glo MT Cell Viability Assay in HepG2 cells - 0 hour (AID 1224889); note: nearly all actives have a fitted effect of over 50% in size
Outline: as §2

[9] = A CellTox Green Cytotoxicity Assay to monitor cytotoxicity in HepG2 cells - 8 hour (AID 1224890); note: nearly all actives have a fitted effect of over 45% in size; note: potency is the fitted concentration of half-maximal effect
Outline: as §1
% is set by controls: 0 for no effect and ±100 for the full control effect.

CN(C)CC/C=C1\c2ccccc2Sc2ccc(Cl)cc21
inactive: Potency [4]
active: Potency [1] 21.3 µM | Potency [2] 23.9 µM | Potency [3] 23.9 µM

CC(=O)C(C)=O
inactive: Potency [5] | Potency [2] | Potency [3] | Potency [6] | Potency [7] | Potency [8] | Potency [9] | Potency [4]

CCCCCCCCCCCCCCN(C)C
inactive: cytotoxicity increase [5] -28% [at 15.8 µM] | activity change, negative = cytotoxic [2] -0.238% [at 15.8 µM] | activity change [7] -30.9% [at 15.8 µM, active compounds read high] | activity change, negative = cytotoxicity [8] -19.6% [at 15.8 µM] | cytotoxicity increase [9] -1.47% [at 15.8 µM] | activity change, negative = cytotoxicity [4] 0.479% [at 19 µM]

O=C(O)c1ccc(O)cc1O
inactive: Potency [5] | Potency [2] | Potency [3] | Potency [6] | Potency [7] | Potency [8] | Potency [9] | Potency [4]

COc1ccc(-c2cc(C(F)F)nn2-c2ccc(S(N)(=O)=O)cc2)cc1F
inactive: Potency [1] | Potency [5] | Potency [2] | Potency [6] | Potency [7] | Potency [8] | Potency [9] | Potency [4]

CC(C)C(=O)OCCOc1ccccc1
inactive: Potency [1] | Potency [5] | Potency [2] | Potency [3] | Potency [6] | Potency [7] | Potency [8] | Potency [9] | Potency [4]

O=C(c1ccccc1)C1CCC1
inactive: Potency [2] | Potency [3] | Potency [6] | Potency [8] | Potency [4]
active: Potency [1] 38.9 µM | Potency [5] 38.9 µM | Potency [7] 27.5 µM | Potency [9] 38.9 µM

COc1ccc(-c2cc(=S)ss2)cc1
inactive: Potency [1] | Potency [5] | Potency [2] | Potency [3] | Potency [7] | Potency [8] | Potency [9]

CC(=O)OC(C)C[N+](C)(C)C (stereo not given)
inactive: Potency [1] | Potency [5] | Potency [2] | Potency [3] | Potency [6] | Potency [7] | Potency [8] | Potency [9] | Potency [4]

COc1cc(NS(=O)(=O)c2ccc(N)cc2)nc(C)n1
inactive: Potency [1] | Potency [5] | Potency [2] | Potency [3] | Potency [6] | Potency [7] | Potency [8] | Potency [9]

CC(=O)NNC(C)=O
inactive: Potency [5] | Potency [2] | Potency [3] | Potency [6] | Potency [7] | Potency [8] | Potency [9] | Potency [4]

Cc1ccccc1S(N)(=O)=O
inactive: Potency [1] | Potency [5] | Potency [2] | Potency [3] | Potency [6] | Potency [7] | Potency [8] | Potency [9] | Potency [4]

COc1ccc(/C=C/C(=O)c2ccc(OC)cc2OC)cc1
inactive: Potency [5] | Potency [2] | Potency [3] | Potency [7] | Potency [8] | Potency [9]

CCCOC(=O)c1c(Cl)c(Cl)c(Cl)c(Cl)c1C(=O)OCCC
inactive: Potency [1] | Potency [5] | Potency [2] | Potency [3] | Potency [6] | Potency [7] | Potency [8] | Potency [9] | Potency [4]

CCCCC(CC)COS(=O)(=O)O (stereo not given)
inactive: Potency [1] | Potency [5] | Potency [2] | Potency [3] | Potency [6] | Potency [8] | Potency [9] | Potency [4]

CCN(CC)c1cccc(O)c1
inactive: Potency [1] | Potency [5] | Potency [2] | Potency [3] | Potency [6] | Potency [7] | Potency [8] | Potency [9] | Potency [4]

CC(=O)OCCC(C)CC(C)(C)C (stereo not given)
inactive: Potency [5] | Potency [2] | Potency [3] | Potency [6] | Potency [7] | Potency [8] | Potency [9]

CC[C@H]1OC(=O)[C@H](C)[C@@H](O[C@H]2C[C@@](C)(OC)[C@@H](O)[C@H](C)O2)[C@H](C)[C@@H](O[C@@H]2O[C@H](C)C[C@H](N(C)C)[C@H]2O)[C@](C)(O)C[C@@H](C)C(=O)[C@H](C)[C@@H](O)[C@]1(C)O
inactive: Potency [1] | Potency [5] | Potency [2] | Potency [3] | Potency [6] | Potency [7] | Potency [8] | Potency [9]

Nc1cccc2c(N)cccc12
inactive: Potency [5] | Potency [6] | Potency [7] | Potency [8] | Potency [9]
active: Potency [4] 27.3 µM

CC(C)(C)C1(CCc2ccc(Cl)cc2)CO1 (stereo not given)
inactive: Potency [5] | Potency [2] | Potency [3] | Potency [6] | Potency [7] | Potency [8] | Potency [9] | Potency [4]

CC1CCCO1 (stereo not given)
inactive: Potency [1] | Potency [5] | Potency [2] | Potency [3] | Potency [6] | Potency [7] | Potency [8] | Potency [9]

CC[C@H]1OC(=O)[C@H](C)[C@@H](O[C@H]2C[C@@](C)(OC)[C@@H](O)[C@H](C)O2)[C@H](C)[C@@H](O[C@@H]2O[C@H](C)C[C@H](N(C)C)[C@H]2O)[C@](C)(O)C[C@@H](C)CN(C)[C@H](C)[C@@H](O)[C@]1(C)O
inactive: Potency [1] | Potency [5] | Potency [2] | Potency [3] | Potency [6] | Potency [7] | Potency [8] | Potency [9] | Potency [4]

CC(CN(CCN(CC(C)OCCO)CC(C)OCCO)CC(C)OCCO)OCCO (stereo not given)
inactive: Potency [5] | Potency [2] | Potency [7] | Potency [8] | Potency [9] | Potency [4]
active: Potency [3] 23.7 µM

CCCCCCCCCCCCCOC(=O)CCSCCC(=O)OCCCCCCCCCCCCC
inactive: cytotoxicity increase [5] 12.5% [at 15.8 µM] | activity change, negative = cytotoxic [2] -6.5% [at 15.8 µM] | activity change, negative = cytotoxicity [3] -2.9% [at 15.8 µM] | activity change, negative = cytotoxicity [6] -5.3% [at 15.8 µM] | activity change [7] 17.2% [at 15.8 µM, active compounds read high] | activity change, negative = cytotoxicity [8] -15% [at 15.8 µM] | cytotoxicity increase [9] 4.96% [at 15.8 µM] | activity change, negative = cytotoxicity [4] 6.24% [at 19 µM]

CCCCC[C@H](O)/C=C/[C@H]1[C@H](O)CC(=O)[C@@H]1C/C=C\CCCC(=O)O
inactive: Potency [5] | Potency [2] | Potency [3] | Potency [6] | Potency [7] | Potency [8] | Potency [9] | Potency [4]

CO[C@@H]1[C@@H](OC)[C@H](C)[C@@](O)(CC(=O)O)O[C@H]1[C@H](C)[C@H]1O[C@@]2(CC[C@@](C)([C@H]3CC[C@@](C)([C@@H]4O[C@@H]([C@H]5O[C@](C)(O)[C@H](C)C[C@@H]5C)C[C@@H]4OC4C[C@H](OC)[C@@H](OC)[C@H](C)O4)O3)O2)C[C@H](O)[C@H]1C (stereo not given in full)
active: Potency [1] 9.52 µM | Potency [3] 3.38 µM | Potency [6] 8.49 µM
inactive: Potency [5] | Potency [7] | Potency [8]
